High-throughput results: PubChem BioAssay, The Scripps Research Institute Molecular Screening Center
The list is not random: actives were taken first. Their share in the collection is about 3.4%.
TEAD-YAP inh: TEAD-YAP interaction inhibition | inhibition, % at 9.12 µM | HEK-TIYL cells, TEAD-Gal4/YAP UAS-luciferase luminescence | 640,000 tested, 1.4% active; in the data active = inhibition above about 32%
FBW7 activator: human FBW7 E3 ligase activation, primary screen | Q969H0 | AlphaScreen FBW7–phospho-cyclin E peptide binding, activator screen | normalized activity (activation), % at 26.1 µM | 650,000 tested, 0.13% active | AID 1259310; in the data active = normalized activity above about 1.9%;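 note: purified mutant Fbw7 with reduced substrate affinity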
MITF inh: inhibitors of human MITF; AlphaScreen MITF homodimerization, bead proximity signal; inhibition, % at 2.6 µM; 650,000 tested, 0.91% active; AID 1259374; in the data active = inhibition above about 50%
GPR151 ag: human GPR151 activation; activation, % at 11.2 µM; 650,000 tested, 1% active; PathHunter beta-arrestin GPR151 cells, luminescence; AID 1508602; in the data active = activation above about 4.9%
Target sequence (Q8TDV0 whole entry, looked up): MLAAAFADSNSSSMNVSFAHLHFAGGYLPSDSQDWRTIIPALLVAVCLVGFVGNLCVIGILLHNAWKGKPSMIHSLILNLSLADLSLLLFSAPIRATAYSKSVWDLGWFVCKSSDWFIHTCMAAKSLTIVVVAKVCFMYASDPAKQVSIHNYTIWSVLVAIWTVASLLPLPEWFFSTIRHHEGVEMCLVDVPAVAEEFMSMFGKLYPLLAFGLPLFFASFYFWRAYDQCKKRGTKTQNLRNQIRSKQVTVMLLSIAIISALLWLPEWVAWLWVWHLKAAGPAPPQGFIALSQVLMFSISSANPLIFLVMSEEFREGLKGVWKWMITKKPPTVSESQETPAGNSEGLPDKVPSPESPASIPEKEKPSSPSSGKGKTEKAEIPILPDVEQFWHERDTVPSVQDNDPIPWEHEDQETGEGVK
Of the large screens only hits and unclear results are named; the others gave an inactive call.

CCC(Nc1ccc(Br)cc1)C(=O)N/N=C/c1cc(OC)ccc1O (stereo not drawn)	none
c1cc(CNc2ccn3ncc(-c4ccc5c(c4)OCO5)c3n2)ccn1	none
Cn1c(SCC(=O)Nc2ccc(C(N)=O)cc2)nnc1-c1ccccc1	none
O=C(c1nc2ccccn2c1CNCCN1CCCCC1CO)N1CCCC1 (stereo not drawn)	none
Cc1ccc(NC(=O)CCc2nnc3ccc(N4CCC(C(N)=O)CC4)nn23)cc1	none
CCOc1ccc(NC(=O)c2ccc(F)c(S(=O)(=O)N(CC)CC)c2)cc1	TEAD-YAP inh 36.8
Cc1cc(C)nc(/N=C(\N)Nc2ccc(CC(=O)OC(C)C)cc2)n1	TEAD-YAP inh 40
Cc1oc(-c2cccs2)nc1CSCC(=O)N1CCCC1	none
CCOC(=O)/C(C#N)=C/c1c(Oc2ccc(F)cc2)nc2ccccn2c1=O	none
CCOc1ccc(OCC)c(NS(=O)(=O)c2c[nH]c(C(=O)OC)c2)c1	TEAD-YAP inh 53
CCOc1cc(N2CCOCC2)c(OCC)cc1NC(=O)CN1CCCC1	MITF inh 83.2
CCOc1ccc(-c2cc(C(=O)N/N=C/c3ccc(O)c(OCC)c3)[nH]n2)cc1	TEAD-YAP inh 43
O=C1C(=O)N(Cc2cccc3ccccc23)c2ccc([N+](=O)[O-])cc21	TEAD-YAP inh 35.1
CC1CCN(C(c2ccncc2)c2ccc3cccnc3c2O)CC1 (stereo not drawn)	MITF inh 89
COc1ccc(Nc2nc(-c3ccc(C(C)(C)C)cc3)nc3ccccc23)cc1	TEAD-YAP inh 86
Cc1ccc(CC(=O)NCc2cccs2)cc1C	TEAD-YAP inh 44.6
O=c1[nH]c2nonc2nc1Nc1ccccc1F	TEAD-YAP inh 73
CC(=O)c1cccc(Nc2nc(=S)[nH]c3ccccc23)c1	TEAD-YAP inh 61.3
O=C(c1ccc(S(=O)(=O)c2ccc(Br)cc2)c([N+](=O)[O-])c1)N1CCCC1	TEAD-YAP inh 32
CC(=O)Nc1cc(-c2ccc(C)cc2)[nH]n1	FBW7 activator 1.9
COC(=O)c1nn2c(C(F)(F)F)cc(-c3ccc(Br)cc3)nc2c1Cl	none
NS(=O)(=O)c1cccc(NS(=O)(=O)c2cccc([N+](=O)[O-])c2)c1	FBW7 activator 4.6
COC(=O)c1ccccc1NC(=O)Cn1nc(C)c([N+](=O)[O-])c1C	none
Brc1ccc(Nc2nc(-c3ccccn3)cs2)cc1	none
NC(=O)c1ncccc1Nc1ccnc(Nc2ccc(N3CCOCC3)cc2)c1	TEAD-YAP inh 48.8
CCOc1ccc(OCC(=O)Nc2ccccc2CC)cc1	none
O=C1CCCN1CCCNc1nc(N2CCCC2CO)nc2c1ncn2-c1ccsc1 (stereo not drawn)	TEAD-YAP inh 42
Cc1ccccc1N=c1scc(-c2ccc3c(c2)NC(=O)CO3)n1Cc1ccco1	TEAD-YAP inh 48.0
COc1ccc(CN2CCN(C3CCCC3)CC2)cc1OC	none
CNC(=O)c1cnn(-c2ccccc2)c1-n1cccc1	none
Cc1ccc(OCCn2cc(C(=S)N3CCCC3)c3ccccc32)cc1C	TEAD-YAP inh 52
COc1ccc(NS(=O)(=O)c2ccc(SC)cc2)cc1OC	TEAD-YAP inh 44
COc1ccc(C(=O)/C=C/Nc2cccc(O)c2)cc1OC	none
CC(=O)NC(c1ccc2ccccc2c1)c1ccc2cccnc2c1O (stereo not drawn)	TEAD-YAP inh 80
O=C1CCCC2=C1C(c1cccc(Cl)c1)Nc1ccc(C(=O)c3ccccc3)cc1N2 (stereo not drawn)	TEAD-YAP inh 70
COc1ccc(CCNc2cc(-c3c(C)nn(C)c3C)nc(N)n2)cc1	TEAD-YAP inh 50
Cc1ccc(-n2nc3c(c2NC(=O)c2cc([N+](=O)[O-])ccc2Cl)CSC3)cc1	TEAD-YAP inh 63
O=C(CN1C(=O)NC2(CCc3ccccc32)C1=O)NCCCN1CCCC1=O (stereo not drawn)	none
CCOC(=O)C1CCN(C(=O)COc2ccc(C)cc2)CC1	none
FC(F)(F)c1cccc(/C=N/Nc2nc3ccccc3o2)c1	none
Cc1ccc(Cl)cc1N1CCN(c2c(-c3ccc4c(c3)OCC(=O)N4)c(=O)c2=O)CC1	TEAD-YAP inh 61.1
